For five compounds, composite z-score and z-score results are on record in PubChem BioAssay.

Test [1] is described as follows: small molecules captured by biotinylated probe aFSTL3 – biochemical, small-molecule microarray, fluorescence 635/667, stem cell growth factor project, primary screen (AID 1064).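 Note: measures binding of the biotinylated anti-FSTL3 antibody to printed compounds.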 To be noted: higher = more signal.
Test [2] in a line: binders from COS7 lysate, DM2A8 probe, primary screen, torsin A project, cell lysate, small-molecule microarray, fluorescence 635/667 (AID 1065). To be noted: higher = more signal, COS7 lysate expressing mutant human TOR1A.
A short description of test [3]: small molecules captured by biotinylated probe aFGF2 – biochemical, small-molecule microarray, fluorescence 635/667, stem cell growth factor project, primary screen (AID 1067).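 Note: measures binding of biotinylated aFGF2 protein to printed compounds on slides; z-score merges feature fluorescence and signal-to-noise across triplicate slides.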 To be noted: higher = more signal.
The nature of test [4]: small molecules captured by biotinylated probe aFGF10 – biochemical, small-molecule microarray, fluorescence 635/667, stem cell growth factor project, primary screen (AID 1071).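 Note: score merges 667 nm spot intensity and signal to noise from triplicate slides.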 To be noted: higher = more signal.
Test [5] concerns the target Neurogenic locus notch homolog protein 2 (Homo sapiens) (UniProt Q04721). Briefly: small molecules binding Notch2 protein – biochemical, small-molecule microarray, 635 nm fluorescence, stem cell growth factors, primary screen (AID 1073). The conditions noted are these: higher = more signal.
Test [6] concerns the target Pro-neuregulin-1, membrane-bound isoform (Homo sapiens) (UniProt Q02297). Kind of test: small molecules binding neuregulin-1 protein – biochemical, small-molecule microarray, fluorescence 635/667, psychiatric disease protein project, primary screen (AID 1075).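 Note: score combines 667 nm spot fluorescence with signal to noise.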 The conditions noted are these: NRG1 binding, 635 nm fluorescence, higher = more signal.
The subject of test [7] is Neuregulin-1 EGF-like domain. Kind of test: small molecules binding NRG1 EGF domain – biochemical, small-molecule microarray, 635 nm fluorescence, primary screen (AID 1081).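 Note: binding of the protein to compounds printed on small-molecule microarray slides.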 The conditions noted are these: higher = more signal.
Test [8] can be described thus: FRG1 expression reporter modulators in myotubes – cell-based, C2C12 myotubes, firefly/Renilla luciferase, luminescence, FRG1 inhibition for FSHD, primary screen (AID 1084). The conditions noted are these: FRG1 promoter luciferase, higher = more signal, called active from +8 up or from −8 down.
The nature of test [9]: small molecules captured by biotinylated probe aFST – biochemical, small-molecule microarray, fluorescence 635/667, stem cell growth factor project, primary screen (AID 1086).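 Note: score merges 667 nm fluorescence with signal-to-noise of each printed compound spot.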 To be noted: higher = more signal.
Test [10] is described as follows: binders of probe aHhip on microarray, primary screen, stem cell growth factor project, biochemical, small-molecule microarray, fluorescence 635/667 (AID 1087).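 Note: score merges spot fluorescence at 667nm with spot signal to noise ratio.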 The conditions noted are these: higher = more signal.
The subject of test [11] is PRMT1 (protein arginine N-methyltransferase 1). Briefly: small molecules binding arginine methyltransferase PRMT1 – biochemical, small-molecule microarray, 635 nm fluorescence, primary screen (AID 1088).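 Note: binding of Prmt1 protein to compounds spotted on small-molecule microarray slides.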 To be noted: higher = more signal.
Test [12] can be described thus: growth effects on S. cerevisiae YJM789 – YJM789 clinical isolate, OD600, 24 h, basal, primary screen (AID 1089).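 Note: growth of clinical yeast isolate S. cerevisiae YJM 789 seeded 1000 cells per well; test concentration not given here.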 To be noted: higher = more signal, called active from +8 up or from −8 down.
Test [13] can be described thus: S. pombe growth modifiers, basal conditions – strain 972, OD600, 24 h, no modulator, primary screen (AID 1090).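 Note: basal condition with compound alone and no growth modifier present; test concentration not given here.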 The conditions noted are these: S. pombe 972 growth, higher = more signal, called active from +8 up or from −8 down.
The nature of test [14]: budding yeast growth modifiers under rapamycin – strain BY4716, OD600, 96 h, primary screen (AID 1091). Note: test concentration not given here. The conditions noted are these: S. cerevisiae BY4716 + rapamycin, higher = more signal, called active from +8 up or from −8 down.
For test [15], the target named is Torsin-1A-interacting protein 2 (Homo sapiens) (UniProt Q8NFQ8). Briefly: small molecules binding lysate-expressed LULL1 – cell lysate, human LULL1 lysate, 635/667 nm fluorescence, primary screen (AID 1092).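 Note: probe is lysate of COS7 cells overexpressing human LULL1; score merges per-feature 667 nm fluorescence with signal-to-noise.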 To be noted: small-molecule microarray, hLULL1 lysate binding, 635 nm fluorescence; higher = more signal.
The nature of test [16]: optical density change of DRC41 E. coli – strain DRC41, OD650, 24 h, E. coli filamentation project, primary screen (AID 1093).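 Note: MC1000 strain lacking acrAB efflux and sulA so SOS filamentation is blocked; test concentration not given here.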 To be noted: E. coli DRC41 growth, higher = more signal, called active from +8 up or from −8 down.
Test [17] in a line: probe aLefty2 binding to arrayed compounds – biochemical, biotinylated probe, 635/667 nm fluorescence, primary screen (AID 1094).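 Note: score merges spot fluorescence near 667 nm with spot signal-to-noise ratio.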 The conditions noted are these: small-molecule microarray, higher = more signal.
Test [18] deals with Noggin (protein binding on small-molecule microarray). Kind of test: small molecules binding Noggin protein – biochemical, 635/667 nm fluorescence, primary screen (AID 1095).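 Note: score merges 667 nm feature fluorescence with signal to noise over triplicate slides.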 The conditions noted are these: 635 nm fluorescence, higher = more signal.
The target in test [19] is Neurogenic locus notch homolog protein 3 (Homo sapiens) (UniProt Q9UM47). Briefly: small molecules binding NOTCH3 protein – biochemical, 635/667 nm fluorescence, primary screen (AID 1096). To be noted: small-molecule microarray, 635 nm fluorescence, higher = more signal.
Sequence of Neurogenic locus notch homolog protein 3 (Homo sapiens) (Q9UM47 whole entry, looked up): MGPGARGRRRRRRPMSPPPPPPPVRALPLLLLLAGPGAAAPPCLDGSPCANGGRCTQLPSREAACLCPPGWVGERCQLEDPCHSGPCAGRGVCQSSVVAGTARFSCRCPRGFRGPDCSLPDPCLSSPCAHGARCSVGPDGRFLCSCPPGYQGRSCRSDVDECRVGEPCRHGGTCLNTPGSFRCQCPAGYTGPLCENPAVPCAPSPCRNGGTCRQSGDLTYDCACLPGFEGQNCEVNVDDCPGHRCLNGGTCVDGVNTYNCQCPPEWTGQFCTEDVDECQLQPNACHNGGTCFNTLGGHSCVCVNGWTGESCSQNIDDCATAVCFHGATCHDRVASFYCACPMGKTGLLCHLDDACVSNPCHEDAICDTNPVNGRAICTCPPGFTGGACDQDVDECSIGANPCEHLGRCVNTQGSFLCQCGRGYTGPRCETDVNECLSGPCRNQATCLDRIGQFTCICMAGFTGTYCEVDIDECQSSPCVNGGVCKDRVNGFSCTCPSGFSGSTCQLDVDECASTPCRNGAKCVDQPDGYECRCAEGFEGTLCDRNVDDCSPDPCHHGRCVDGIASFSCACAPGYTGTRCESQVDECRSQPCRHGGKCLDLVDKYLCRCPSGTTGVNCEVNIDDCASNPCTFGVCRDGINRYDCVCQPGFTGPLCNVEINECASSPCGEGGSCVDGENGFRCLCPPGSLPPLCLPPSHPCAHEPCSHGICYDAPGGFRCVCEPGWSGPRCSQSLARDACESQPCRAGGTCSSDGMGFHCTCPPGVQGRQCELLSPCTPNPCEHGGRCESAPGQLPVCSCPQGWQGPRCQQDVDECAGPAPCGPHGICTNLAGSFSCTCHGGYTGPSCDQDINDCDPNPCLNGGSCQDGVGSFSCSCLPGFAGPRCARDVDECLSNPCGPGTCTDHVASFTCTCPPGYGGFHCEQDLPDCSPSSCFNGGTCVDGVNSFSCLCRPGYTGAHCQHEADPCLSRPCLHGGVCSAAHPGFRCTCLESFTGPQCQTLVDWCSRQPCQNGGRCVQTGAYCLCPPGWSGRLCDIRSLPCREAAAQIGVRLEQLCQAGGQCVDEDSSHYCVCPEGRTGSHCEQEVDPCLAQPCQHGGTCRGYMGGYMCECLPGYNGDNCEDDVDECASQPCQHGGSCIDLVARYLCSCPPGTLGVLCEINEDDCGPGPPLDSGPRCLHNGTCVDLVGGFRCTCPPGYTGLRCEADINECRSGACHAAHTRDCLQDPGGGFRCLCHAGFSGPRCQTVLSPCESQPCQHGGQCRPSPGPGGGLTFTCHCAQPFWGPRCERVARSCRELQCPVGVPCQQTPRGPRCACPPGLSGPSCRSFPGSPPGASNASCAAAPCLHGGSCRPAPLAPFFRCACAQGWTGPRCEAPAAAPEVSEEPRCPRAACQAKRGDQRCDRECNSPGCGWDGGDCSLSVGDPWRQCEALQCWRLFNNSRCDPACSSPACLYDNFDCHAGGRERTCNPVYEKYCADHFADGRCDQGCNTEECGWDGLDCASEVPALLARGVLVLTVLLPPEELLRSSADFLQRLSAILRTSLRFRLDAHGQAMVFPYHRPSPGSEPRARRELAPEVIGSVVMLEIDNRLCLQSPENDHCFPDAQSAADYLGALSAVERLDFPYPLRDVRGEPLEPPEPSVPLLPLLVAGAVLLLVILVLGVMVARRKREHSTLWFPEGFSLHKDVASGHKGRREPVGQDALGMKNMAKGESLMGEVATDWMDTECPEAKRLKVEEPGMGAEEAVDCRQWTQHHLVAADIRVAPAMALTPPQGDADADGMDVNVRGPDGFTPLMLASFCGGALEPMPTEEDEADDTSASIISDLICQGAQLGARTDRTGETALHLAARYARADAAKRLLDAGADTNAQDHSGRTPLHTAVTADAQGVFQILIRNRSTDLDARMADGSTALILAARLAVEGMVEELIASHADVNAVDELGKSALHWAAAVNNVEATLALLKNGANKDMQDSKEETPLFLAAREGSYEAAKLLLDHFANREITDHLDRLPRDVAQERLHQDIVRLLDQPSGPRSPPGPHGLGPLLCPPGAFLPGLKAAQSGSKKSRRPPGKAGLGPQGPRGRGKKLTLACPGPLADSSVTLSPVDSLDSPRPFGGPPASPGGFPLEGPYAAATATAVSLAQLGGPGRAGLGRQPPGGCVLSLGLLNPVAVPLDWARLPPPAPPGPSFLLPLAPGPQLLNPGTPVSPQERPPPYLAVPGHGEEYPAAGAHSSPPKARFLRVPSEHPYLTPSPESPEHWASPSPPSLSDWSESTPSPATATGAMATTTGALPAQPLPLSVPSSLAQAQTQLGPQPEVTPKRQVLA
Test [20] can be described thus: probe aEGFR binding to arrayed compounds – biochemical, biotinylated probe, 635/667 nm fluorescence, primary screen (AID 1097).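 Note: probe is a biotinylated anti-EGFR antibody binding compounds printed on slides; score combines fluorescence near 667 nm and signal to noise of each spot.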 The conditions noted are these: small-molecule microarray, higher = more signal.

Calls of active or inactive are those of the source.

Sequence of Neurogenic locus notch homolog protein 2 (Homo sapiens) (Q04721 whole entry, looked up, canonical isoform): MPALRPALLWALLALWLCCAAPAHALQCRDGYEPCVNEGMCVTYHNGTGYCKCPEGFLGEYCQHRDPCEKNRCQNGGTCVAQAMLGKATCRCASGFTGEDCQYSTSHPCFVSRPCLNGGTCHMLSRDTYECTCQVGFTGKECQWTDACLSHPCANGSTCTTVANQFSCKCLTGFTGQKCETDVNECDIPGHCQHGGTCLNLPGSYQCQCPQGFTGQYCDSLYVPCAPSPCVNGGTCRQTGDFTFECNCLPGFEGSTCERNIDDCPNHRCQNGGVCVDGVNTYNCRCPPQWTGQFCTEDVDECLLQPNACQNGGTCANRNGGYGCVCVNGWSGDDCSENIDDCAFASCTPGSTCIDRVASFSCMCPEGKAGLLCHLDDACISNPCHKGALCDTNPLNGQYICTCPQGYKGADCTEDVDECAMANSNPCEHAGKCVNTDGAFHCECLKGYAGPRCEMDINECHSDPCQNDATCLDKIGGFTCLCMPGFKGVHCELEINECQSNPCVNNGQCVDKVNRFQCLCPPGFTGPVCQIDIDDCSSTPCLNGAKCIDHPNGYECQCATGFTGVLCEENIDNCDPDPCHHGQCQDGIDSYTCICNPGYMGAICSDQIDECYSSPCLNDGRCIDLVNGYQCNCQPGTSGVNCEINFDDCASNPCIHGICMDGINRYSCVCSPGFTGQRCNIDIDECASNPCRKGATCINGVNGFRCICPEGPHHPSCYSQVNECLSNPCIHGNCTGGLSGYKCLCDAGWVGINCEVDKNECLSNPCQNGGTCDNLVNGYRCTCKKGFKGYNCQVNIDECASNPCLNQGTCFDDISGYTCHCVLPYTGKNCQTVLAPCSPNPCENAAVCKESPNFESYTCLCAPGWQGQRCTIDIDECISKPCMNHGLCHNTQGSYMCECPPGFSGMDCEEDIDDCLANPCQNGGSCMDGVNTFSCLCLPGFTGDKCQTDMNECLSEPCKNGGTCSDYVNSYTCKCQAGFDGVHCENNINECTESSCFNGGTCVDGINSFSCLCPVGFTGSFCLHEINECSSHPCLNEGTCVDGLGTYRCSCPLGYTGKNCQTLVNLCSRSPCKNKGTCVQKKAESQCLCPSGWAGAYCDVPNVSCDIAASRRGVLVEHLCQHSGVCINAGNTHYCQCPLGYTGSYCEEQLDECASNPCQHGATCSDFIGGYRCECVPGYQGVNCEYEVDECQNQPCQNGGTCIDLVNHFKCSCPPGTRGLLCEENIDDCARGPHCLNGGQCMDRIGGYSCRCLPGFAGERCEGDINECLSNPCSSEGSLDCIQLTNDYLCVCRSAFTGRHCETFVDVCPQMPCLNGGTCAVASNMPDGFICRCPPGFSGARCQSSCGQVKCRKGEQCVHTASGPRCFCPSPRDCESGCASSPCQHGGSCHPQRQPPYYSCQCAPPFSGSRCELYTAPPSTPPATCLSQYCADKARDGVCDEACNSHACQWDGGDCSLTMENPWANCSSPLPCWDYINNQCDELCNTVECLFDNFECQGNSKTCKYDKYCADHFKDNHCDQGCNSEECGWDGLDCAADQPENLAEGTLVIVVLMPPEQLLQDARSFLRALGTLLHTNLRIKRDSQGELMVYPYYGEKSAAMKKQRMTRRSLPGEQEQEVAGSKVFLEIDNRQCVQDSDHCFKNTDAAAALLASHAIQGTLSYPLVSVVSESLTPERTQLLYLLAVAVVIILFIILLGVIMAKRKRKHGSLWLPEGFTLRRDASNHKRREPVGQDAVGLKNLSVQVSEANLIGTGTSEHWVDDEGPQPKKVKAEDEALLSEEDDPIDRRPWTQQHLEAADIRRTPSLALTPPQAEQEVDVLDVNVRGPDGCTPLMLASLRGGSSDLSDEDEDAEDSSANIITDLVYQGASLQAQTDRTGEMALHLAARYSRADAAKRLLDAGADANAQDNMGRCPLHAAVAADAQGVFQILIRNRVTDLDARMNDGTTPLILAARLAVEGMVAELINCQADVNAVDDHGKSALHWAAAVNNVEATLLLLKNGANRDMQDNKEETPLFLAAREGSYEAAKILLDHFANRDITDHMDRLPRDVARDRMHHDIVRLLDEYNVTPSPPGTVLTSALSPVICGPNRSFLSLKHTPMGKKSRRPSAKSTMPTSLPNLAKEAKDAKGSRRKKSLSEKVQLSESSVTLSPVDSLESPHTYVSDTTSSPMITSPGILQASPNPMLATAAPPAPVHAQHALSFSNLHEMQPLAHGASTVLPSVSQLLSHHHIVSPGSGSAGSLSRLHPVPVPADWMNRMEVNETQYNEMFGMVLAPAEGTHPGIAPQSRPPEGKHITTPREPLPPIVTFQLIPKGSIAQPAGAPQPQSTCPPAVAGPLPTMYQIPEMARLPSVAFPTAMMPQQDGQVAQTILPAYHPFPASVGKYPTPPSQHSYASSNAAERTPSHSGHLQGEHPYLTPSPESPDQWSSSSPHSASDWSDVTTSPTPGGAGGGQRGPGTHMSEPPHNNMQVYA

Regarding `C=CCNC(=O)[C@@H]1[C@H]2C(=O)O[C@H](c3ccccc3)[C@H](c3ccccc3)N2[C@H](c2ccc(O)cc2)[C@@]12C(=O)Nc1ccc(C#CCC(C(=O)OC)C(=O)OC)cc12`, the composite z-score in test [1] was -0.174; in test [2], 0.198; in [3], -0.18; in [4], 0.163; in test [5], 0.162; in test [6], 0.749. Besides, the composite z-score is 0.95 in test [7]; 0.249 in test [9]; 0.0623 in [10]; 1.55 in test [11]; 2.32 in test [15]; 0.0539 in [17]. Further, the composite z-score is 0.482 in test [18], 0.387 in test [19] and -0.187 in test [20]. Also, the z-score in [8] was 1.03 (inactive); in test [12], 1.66 (inactive); in test [13], 0.918 (inactive); in test [14], 1.12 (inactive); in test [16], -0.311 (inactive).
As to `C=C(/C(=C/C[C@@H](OC(C)=O)c1ccc(OCCO)cc1)c1cc(C(=O)OC)ccc1OC)C(C)C`, the composite z-score in test [1] was -0.247; in [2], 0.239; in [3], -0.155; in test [4] it was 0.29; in test [5], 0.355; in test [6], 1.67. Also, the composite z-score is 0.945 in [7]; -0.034 in test [9]; 0.0024 in test [10]; 0.629 in test [11]; 1.21 in test [15]; -0.152 in [17]. Also, the composite z-score was 0.902 in test [18], 0.843 in [19] and -0.176 in test [20]. Also, the z-score in test [8] is 2.89 (inactive); in test [12], -0.265 (inactive); in test [13] it was 0.272 (inactive); in test [14], -1.5 (inactive); in test [16] it was -0.268 (inactive).
Turning to `COc1ccc([Si](C)(C)[C@H]2[C@H](CCO)O[C@@]3(C(=O)N(Cc4ccc(N5C(=O)c6ccccc6Oc6ccccc65)cc4)c4ccccc43)[C@@H]2C)cc1`, the composite z-score in test [1] is 0.603; in [2] it was -0.352; in test [3], -0.081; in [4] it was 0.251; in test [5] it was -0.389; in [6] it was 0.0473. Besides, the composite z-score is 0.644 in test [7]; -0.601 in test [9]; -0.284 in test [10]; 0.263 in test [11]; 0.822 in test [15]; 0.0004 in [17]. Besides, the composite z-score in test [18] is -1.01; in test [19], -0.532; in [20], 0.0125. The z-score is -3.69 (inactive) in test [8]; 2.1 (inactive) in test [12]; -1.25 (inactive) in [13]; 22.7 (active) in [14]; 0.511 (inactive) in [16].
As to `C[C@]1(C(=O)O)c2ccccc2C(=O)N(Cc2ccc(OC(F)(F)F)cc2)[C@H]1c1ccc(CO)cc1`, the composite z-score was 0.592 in test [1]; -0.139 in test [2]; -0.0442 in test [3]; -0.106 in test [4]; -0.0052 in [5]; 0.787 in test [6]. For the same compound, the composite z-score in test [7] was 0.509; in test [9] it was 0.302; in [10] it was -0.226; in test [11] it was -0.0461; in test [15], 0.945; in test [17], 0.122. Moreover, the composite z-score in test [18] is -0.94; in [19] it was -0.505; in test [20] it was -0.179. Besides, the z-score in test [8] is -1.27 (inactive); in test [12], -0.691 (inactive); in test [13], -0.767 (inactive); in test [14] it was -0.686 (inactive); in [16], 0.402 (inactive).
For the compound `CC(C)(C)OC(=O)CC[C@]1(C(=O)N2CCCCC2)COC(c2ccc(OCCCO)cc2)=N1`, the composite z-score was found to be 0.161 in test [1]; 1.05 in test [2]; 0.0159 in test [3]; 1.2 in [4]; 1.6 in test [5]; 1.35 in test [6]. Besides, the composite z-score in test [7] amounted to 1.15; in [9] it was 0.372; in test [10], 0.0373; in test [11], 1.47; in test [15], 3.57; in [17], 0.066. Further, the composite z-score in test [18] is 0.318; in test [19], 0.79; in [20], -0.0139. Also, the z-score in [8] was -2.51 (inactive); in test [12], -1.1 (inactive); in test [13], -0.878 (inactive); in test [14], -1.57 (inactive); in test [16] it was 0.992 (inactive).
